Experiment [1] addresses Mitogen-activated protein kinase 10 (Mus musculus) (UniProt Q61831). Description: JNK3 AlphaScreen Assay (AID 530; active = well fitted curve in either direction with a large enough effect, not every such curve was filed as active;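 also: kinase came from lysate of stimulated human HepG2 cells; signal reports phosphorylation of biotinylated GST-cJun 1-79 at Ser73 with 10 µM ATP; % is scaled to controls: 0 for no effect and ±100 for the full control effect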). Summed up: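 qHTS format: compounds tested as titrations against IL-1beta/TNF-alpha-activated HepG2 lysate JNK3 with biotin-GST-cJun substrate and 10 uM ATP at room temperature. Loss of anti-phospho-cJun AlphaScreen signal indicates inhibition.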
Experiment [2] has as its target 3',5'-cyclic-AMP phosphodiesterase 4B (Homo sapiens) (UniProt Q07343). Put plainly: qHTS Assay for Inhibitors of PDE-IV (AID 607; active = well fitted activation curve with a large enough effect in the main read-out, with a control signal flat, not every such curve was filed as active; also: % of control where 0% means no effect). Summed up:
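The readout is membrane depolarisation from a cAMP-sensing CNG channel, detected with a potential dye at ex 535/em 590. Cells were HEK293-derived (endogenous PDE-IV) at 1000 cells/well, titrated up to 22.9 uM final.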

A short description of experiment [3]: qHTS Assay for Lipid Storage Modulators (AID 1519). As to activity change, negative = inhibition: % is scaled to controls: 0 for no effect and ±100 for the full control effect. The following applies: Drosophila S3 cells, BODIPY lipid droplet/cell ratio, laser cytometry, cells loaded with oleic acid. The gist of the method: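 Cells seeded at 5,000 per well were treated with compounds over a concentration series and loaded with oleic acid (400 uM, as added). Lipid droplet fluorescence (488 nm excitation, 500-530 nm channel) was read by laser-scanning cytometry and normalized to 20 uM Triacsin C.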
On the technique in general: Quantitative high-throughput screening tests each substance at several concentrations.

Experiment [4] deals with Ubiquitin carboxyl-terminal hydrolase 1 (Homo sapiens) (UniProt O94782). Description: Inhibitors of USP1/UAF1: Pilot qHTS (AID 504865; active = well fitted inhibition curve with a large enough effect;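 also: rhodamine fluorescence freed from ubiquitin-rhodamine substrate followed over time; top concentration of the series differs between compounds; % is scaled to controls: 0 for no effect and ±100 for the full control effect; nearly all actives have a fitted effect of over 35% in size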). The gist of the method: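 Deubiquitinase activity followed as kinetic rhodamine fluorescence release from 150 nM Ub-Rho. 1 nM USP1/UAF1 with compound, after 15 min room-temperature preincubation, in HEPES pH 7.8 buffer containing TCEP, EDTA, BSA and Tween-20.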

Experiment [5] has as its target DNA dC->dU-editing enzyme APOBEC-3G (Homo sapiens) (UniProt Q9HC16). Description: qHTS for inhibitors of Vif-A3G interactions: Validation (AID 588379; active = well fitted inhibition curve with a large enough effect; also: 0% is about no effect). The gist of the method: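 HeLa cells stably expressing Vif and A3G-eYFP, 700 cells/well, incubated overnight at 37 deg C, then exposed to compound overnight at 37 deg C. Inhibition of Vif-mediated degradation read as increased yellow fluorescence (Ex 488/Em 500-530) by laser-scanning cytometry.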

Experiment [6] relates to Zika virus NS2B-NS3 protease. Put plainly: Primary screen GU AMC qHTS for Zika virus inhibitors (AID 1347154; active = well fitted inhibition curve with a large enough effect;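 also: 0% = no-inhibitor control and -100% = no-enzyme control; nearly all actives have a fitted effect of over 70% in size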). Summed up: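 Unlinked Zika NS2B hydrophilic domain–NS3 protease complex at 25 nM in 10 mM Tris-HCl pH 8.0, 0.01% Tween 20, with an AMC peptide substrate. Fluorescence change (340/450 nm) over 15 min at room temperature, normalized to controls, fitted to 4-parameter Hill.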

Experiment [7] concerns the target Glucocorticoid receptor (Homo sapiens) (UniProt P04150). Description: GR-GFP Redistribution (AID 450;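 active = compounds whose dose series gives a full or clear partial fitted curve of increased nuclear translocation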; also: potency is read from the fitted curve at half-maximal effect). The following applies: U2OS GR-GFP nuclear translocation, laser cytometry, 2 h.
Experiment [8] has the same target. Put plainly: GR-EFC Redistribution (AID 451). Also: potency is read from the fitted curve at half-maximal effect. The note with it: CHO-K1 GR-EFC translocation, beta-gal luminescence, 2 h. The gist of the method:
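CHO-K1 cells expressing nuclear EA and GR-ED fragments of b-gal; compounds titrated up to 46 uM final, 2 h at 37 C. GR nuclear translocation read as complemented b-gal luminescence after 1 h RT detection.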

For experiment [9], the target named is Cytochrome P450 1A2 (Homo sapiens) (UniProt P05177). Put plainly: p450-cyp1a2 (AID 410).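 Also: -100% = full effect of reference inhibitor.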 The gist of the method: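 Human CYP1A2 (20nM) demethylated Luciferin-ME at its Km (100uM) in 100mM KPO4. After 10 min compound preincubation, NADPH regeneration ran the reaction 60 min at room temperature. Luciferin was read by luminescence, normalized to 57 uM furafylline.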

The mark [10] stands for this setting: measured here: cell count channel max response.
The mark [11] stands for this setting: measured here: lipid channel max response.

Values joined by “and” are separate entries in the source; they are usually repeats but may differ in a detail not shown here. Equal entries are not always repeated. Results filed as inconclusive are left out. Active and inactive are the calls of the source. Unless noted, calls follow the shape of the full dose curve.

Glucocorticoid receptor (Homo sapiens), sequence (P04150 whole entry, looked up): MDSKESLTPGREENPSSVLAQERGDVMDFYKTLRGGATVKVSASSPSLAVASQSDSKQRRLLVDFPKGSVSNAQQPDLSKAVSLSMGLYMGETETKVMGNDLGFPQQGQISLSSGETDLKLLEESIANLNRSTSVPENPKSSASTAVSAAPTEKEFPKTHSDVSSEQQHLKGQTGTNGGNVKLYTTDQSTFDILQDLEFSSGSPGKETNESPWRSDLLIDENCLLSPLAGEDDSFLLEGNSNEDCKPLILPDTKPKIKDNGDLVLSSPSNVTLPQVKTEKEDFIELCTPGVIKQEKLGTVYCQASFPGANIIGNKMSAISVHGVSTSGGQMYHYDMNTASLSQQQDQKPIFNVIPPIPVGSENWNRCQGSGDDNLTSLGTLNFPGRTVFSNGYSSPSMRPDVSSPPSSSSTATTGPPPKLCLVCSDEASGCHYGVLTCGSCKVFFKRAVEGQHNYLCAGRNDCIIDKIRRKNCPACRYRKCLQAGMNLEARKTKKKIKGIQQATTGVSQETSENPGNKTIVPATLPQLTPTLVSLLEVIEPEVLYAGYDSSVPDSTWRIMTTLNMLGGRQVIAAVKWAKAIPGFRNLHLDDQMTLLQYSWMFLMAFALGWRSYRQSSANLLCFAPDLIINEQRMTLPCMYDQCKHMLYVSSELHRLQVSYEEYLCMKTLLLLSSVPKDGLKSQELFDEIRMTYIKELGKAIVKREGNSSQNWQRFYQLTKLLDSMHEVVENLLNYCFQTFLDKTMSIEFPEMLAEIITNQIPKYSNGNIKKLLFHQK
3',5'-cyclic-AMP phosphodiesterase 4B (Homo sapiens), sequence (Q07343 whole entry, looked up): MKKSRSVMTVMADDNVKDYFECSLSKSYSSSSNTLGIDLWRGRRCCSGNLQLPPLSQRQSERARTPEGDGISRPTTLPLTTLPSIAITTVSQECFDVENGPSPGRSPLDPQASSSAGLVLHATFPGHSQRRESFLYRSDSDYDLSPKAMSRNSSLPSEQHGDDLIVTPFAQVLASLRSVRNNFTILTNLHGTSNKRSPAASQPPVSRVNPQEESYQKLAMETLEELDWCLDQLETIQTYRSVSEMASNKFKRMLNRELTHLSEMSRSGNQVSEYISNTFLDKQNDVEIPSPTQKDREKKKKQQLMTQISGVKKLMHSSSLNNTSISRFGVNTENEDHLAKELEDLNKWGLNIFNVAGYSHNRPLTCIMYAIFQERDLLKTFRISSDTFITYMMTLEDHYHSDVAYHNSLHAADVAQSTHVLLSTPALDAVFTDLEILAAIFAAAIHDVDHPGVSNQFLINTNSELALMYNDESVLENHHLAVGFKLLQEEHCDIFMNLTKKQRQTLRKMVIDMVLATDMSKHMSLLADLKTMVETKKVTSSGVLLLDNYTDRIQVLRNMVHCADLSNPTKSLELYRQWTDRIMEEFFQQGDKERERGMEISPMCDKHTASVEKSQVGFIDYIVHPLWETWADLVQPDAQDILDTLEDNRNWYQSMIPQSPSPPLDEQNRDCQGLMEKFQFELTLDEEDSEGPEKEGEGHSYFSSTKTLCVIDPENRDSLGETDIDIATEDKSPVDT
Cytochrome P450 1A2 (Homo sapiens), sequence (P05177 whole entry, looked up): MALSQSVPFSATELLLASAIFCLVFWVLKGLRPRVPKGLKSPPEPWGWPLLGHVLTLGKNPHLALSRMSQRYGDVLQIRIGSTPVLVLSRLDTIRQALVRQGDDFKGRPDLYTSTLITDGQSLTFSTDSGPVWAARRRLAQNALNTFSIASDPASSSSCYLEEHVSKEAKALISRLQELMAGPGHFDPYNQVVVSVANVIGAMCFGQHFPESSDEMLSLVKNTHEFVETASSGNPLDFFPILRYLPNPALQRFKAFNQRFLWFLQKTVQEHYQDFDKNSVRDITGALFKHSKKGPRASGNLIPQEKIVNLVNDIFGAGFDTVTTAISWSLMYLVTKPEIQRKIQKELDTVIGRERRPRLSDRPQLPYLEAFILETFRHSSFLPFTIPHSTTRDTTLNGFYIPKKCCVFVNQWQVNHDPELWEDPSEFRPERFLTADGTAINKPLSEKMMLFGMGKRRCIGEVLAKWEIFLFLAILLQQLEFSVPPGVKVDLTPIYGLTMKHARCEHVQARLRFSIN
Ubiquitin carboxyl-terminal hydrolase 1 (Homo sapiens), sequence (O94782 whole entry, looked up): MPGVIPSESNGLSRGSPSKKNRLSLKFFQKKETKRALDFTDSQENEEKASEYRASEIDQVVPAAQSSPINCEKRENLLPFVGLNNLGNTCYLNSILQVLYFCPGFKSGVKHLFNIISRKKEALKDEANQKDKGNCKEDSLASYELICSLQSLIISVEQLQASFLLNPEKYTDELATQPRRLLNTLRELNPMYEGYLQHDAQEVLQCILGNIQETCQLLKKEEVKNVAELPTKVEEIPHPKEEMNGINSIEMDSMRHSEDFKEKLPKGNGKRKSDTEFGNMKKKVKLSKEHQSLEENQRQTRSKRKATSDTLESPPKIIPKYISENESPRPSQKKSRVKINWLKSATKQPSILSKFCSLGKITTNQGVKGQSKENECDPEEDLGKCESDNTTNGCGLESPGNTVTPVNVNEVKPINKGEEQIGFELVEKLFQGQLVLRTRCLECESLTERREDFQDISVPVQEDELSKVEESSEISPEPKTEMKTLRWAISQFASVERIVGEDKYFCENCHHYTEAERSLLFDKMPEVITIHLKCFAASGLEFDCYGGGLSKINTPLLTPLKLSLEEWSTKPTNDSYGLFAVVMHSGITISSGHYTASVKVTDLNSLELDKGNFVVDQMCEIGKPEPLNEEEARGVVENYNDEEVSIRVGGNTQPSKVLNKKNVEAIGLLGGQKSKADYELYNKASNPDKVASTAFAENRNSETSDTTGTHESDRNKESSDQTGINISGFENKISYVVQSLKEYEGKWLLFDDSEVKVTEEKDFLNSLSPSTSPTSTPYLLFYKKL
DNA dC->dU-editing enzyme APOBEC-3G (Homo sapiens), sequence (Q9HC16 whole entry, looked up): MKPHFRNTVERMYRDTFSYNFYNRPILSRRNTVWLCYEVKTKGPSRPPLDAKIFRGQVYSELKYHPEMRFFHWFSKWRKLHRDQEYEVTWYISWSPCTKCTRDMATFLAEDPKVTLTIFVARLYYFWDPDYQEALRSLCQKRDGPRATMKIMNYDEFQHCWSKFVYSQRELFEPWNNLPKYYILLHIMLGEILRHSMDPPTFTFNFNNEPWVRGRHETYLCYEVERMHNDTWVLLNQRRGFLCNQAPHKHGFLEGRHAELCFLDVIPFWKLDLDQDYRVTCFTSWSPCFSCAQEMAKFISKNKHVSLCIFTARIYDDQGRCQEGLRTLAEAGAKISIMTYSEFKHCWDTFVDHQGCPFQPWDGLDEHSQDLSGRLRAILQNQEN

With `CN1C(=O)COc2c(C(=O)N[C@@H]3CN4CCC3CC4)cc(Cl)cc21`, the compound was classed as inactive in experiment [1]. The Potency result in experiment [2], in [4], in [5] and in experiment [6] was “inactive” throughout. Besides, the activity change, negative = inhibition in experiment [3] (at 57.5 µM (top of the series)) is 3.71% (inactive). Moreover, the max response in experiment [3] (setting [10]) turned out to be 5.55%; in experiment [3] (setting [11]) it was 11.3%.

With `O[C@H]1CCCC[C@H]1N1CCC(c2ccccc2)CC1`, the Potency was > 20.6 µM (inactive) and > 46 µM (inactive) in experiment [7]; > 20.6 µM (inactive) and > 46 µM (inactive) in experiment [8]. Also, the call in experiment [1] was inactive. For the same compound, the Potency result in [2], in [4], in experiment [5] and in [6] was “inactive” in each case. For the same compound, the activity change, negative = inhibition in [3] (at 25.7 µM (top of the series)) is 0.444% (inactive); in experiment [3] (at 57.5 µM (top of the series)) it was 0.117% (inactive). The max response in experiment [3] (setting [10]) was -12.1% and 1.1%; in experiment [3] (setting [11]) it was -11.1% and -2.26%.

On to `CCOC(=O)c1ncn2c1[C@H]1CCCN1C(=O)c1cc(OC)ccc1-2`, for which the Potency entry in experiment [9], in experiment [2], in experiment [4], in experiment [5] and in [6] was “inactive” each time. In addition, the Potency in experiment [8] is > 46 µM (inactive). For the same compound, the compound was classed as inactive in experiment [1].

Consider `N#CC(C#N)=NNc1ccc(OC(F)(F)F)cc1`, for which the Potency entry in experiment [6] was “inactive”.

Take `NC[C@H](CC(=O)O)c1ccc(Cl)cc1`: the Potency in [8] was > 46 µM (inactive). The compound was called inactive in experiment [1]. Moreover, the Potency result in [2], in experiment [5] and in experiment [6] was “inactive” each time. In experiment [3] (at 57.5 µM (top of the series)), the activity change, negative = inhibition is 2.02% (inactive). The values for the max response in [3] (setting [10]) and in experiment [3] (setting [11]) were 12.8% and 19.1%, respectively.

As to `Cc1o[nH]c(=O)c1C[C@@H](N)C(=O)O`, the Potency entry in experiment [9], in experiment [2], in [5] and in experiment [6] was “inactive” throughout. Besides, the Potency in experiment [7] and in experiment [8] was > 46 µM (inactive) each time. Further, the activity change, negative = inhibition in [3] (at 57.5 µM (top of the series)) was -2.31% (inactive). Moreover, the max response in experiment [3] (setting [10]) is -0.22%; in experiment [3] (setting [11]) it was 0.175%.

In the case of `C=CCN1C[C@H](C)N([C@@H](c2ccccc2)c2ccc(C(=O)N(CC)CC)cc2)C[C@H]1C`, the Potency in [8] was > 46 µM (inactive). Further, the Potency result in experiment [2], in experiment [4], in [5] and in experiment [6] was “inactive” in each case.

On to `C=C(C)[C@H]1C2C(=O)O[C@H]1[C@H]1OC(=O)[C@@]34O[C@@H]3C[C@]2(O)[C@@]14C`, for which the activity change, negative = inhibition in experiment [3] (at 57.5 µM (top of the series)) was 2.82% (inactive). For the same compound, the max response turned out to be 7.99% in [3] (setting [10]) and 11% in experiment [3] (setting [11]). In addition, the Potency result in [4], in experiment [5] and in [6] was “inactive” each time.

In the case of `N[C@H](C(=O)O)c1cc(=O)[nH]o1`, the Potency result in experiment [9], in [2] and in experiment [6] was “inactive” each time. For the same compound, the Potency in experiment [7] and in experiment [8] was > 46 µM (inactive) throughout. Moreover, in [1], the call was inactive. The activity change, negative = inhibition in experiment [3] (at 57.5 µM (top of the series)) is 3.47% (inactive). In addition, the max response in experiment [3] (setting [10]) was -3.07%; in [3] (setting [11]), -3.59%.

As to `CC(C)(C)NC[C@@H](O)COc1cccc2[nH]c(C#N)cc12`, the Potency in experiment [7] and in [8] was > 46 µM (inactive) in each case. For the same compound, in experiment [1], the result was inactive. For the same compound, the activity change, negative = inhibition in [3] (at 57.5 µM (top of the series)) was 2.4% (inactive). The max response in experiment [3] (setting [10]) was -20.5%; in [3] (setting [11]) it was -17.5%. Further, the Potency entry in [4], in experiment [5] and in [6] was “inactive” each time.

`N[C@H](Cc1o[nH]c(=O)c1Cl)C(=O)O`: the Potency entry in [9], in experiment [2], in experiment [4], in [5] and in experiment [6] was “inactive” each time. For the same compound, the Potency in [7] and in [8] was > 46 µM (inactive) in each case. For the same compound, the outcome in [1] was inactive. For the same compound, the activity change, negative = inhibition in experiment [3] (at 57.5 µM (top of the series)) was -0.357% (inactive). Further, the max response stood at 4.55% in experiment [3] (setting [10]) and 4.87% in experiment [3] (setting [11]).

In the case of `N[C@H](CP(=O)(O)O)C(=O)O`, the Potency entry in experiment [9], in experiment [2] and in experiment [6] was “inactive” each time. Further, in experiment [8], the Potency is > 46 µM (inactive). Also, in experiment [1], the outcome was inactive. The activity change, negative = inhibition in [3] (at 57.5 µM (top of the series)) was -5.82% (inactive). The max response in experiment [3] (setting [10]) amounted to 12.7%; in [3] (setting [11]) it was 11.5%.

As to `CC(=O)N1CC[N+](C)(C)CC1`, the Potency result in [9], in [2], in experiment [5] and in [6] was “inactive” each time. In addition, in experiment [8], the Potency was > 46 µM (inactive). The call in [1] was inactive. Further, the activity change, negative = inhibition in [3] (at 57.5 µM (top of the series)) is 2.08% (inactive). Further, the max response is -4.3% in [3] (setting [10]) and -0.222% in [3] (setting [11]).

Consider `N[C@H](CCCCCP(=O)(O)O)C(=O)O`, for which the Potency entry in experiment [9], in experiment [2], in experiment [4], in [5] and in [6] was “inactive” each time. Moreover, the Potency in [7] and in experiment [8] was > 46 µM (inactive) throughout. Further, the result in experiment [1] was inactive. Moreover, the activity change, negative = inhibition in experiment [3] (at 57.5 µM (top of the series)) is -3.15% (inactive). Moreover, the max response in experiment [3] (setting [10]) is -11.8%; in experiment [3] (setting [11]) it was -15.1%.

In the case of `C=CCN1CC[C@]23c4c5ccc(O)c4O[C@@H]2C(=O)CC[C@]3(O)[C@H]1C5`, the outcome in experiment [1] was inactive. Also, the Potency result in experiment [2], in experiment [4], in experiment [5] and in experiment [6] was “inactive” in each case. Also, the activity change, negative = inhibition in experiment [3] (at 25.7 µM (top of the series)) was -1.11% (inactive); in experiment [3] (at 57.5 µM (top of the series)), 5.83% (inactive). Besides, the max response was 1.84% and 18.9% in experiment [3] (setting [10]); 3.55% and 28.2% in experiment [3] (setting [11]).

As to `C=C(C)[C@H]1CN[C@H](C(=O)O)[C@@H]1CC(=O)O`, the Potency entry in [9], in [2], in experiment [4], in experiment [5] and in experiment [6] was “inactive” throughout. For the same compound, the Potency in experiment [8] was > 46 µM (inactive). The result in [1] was inactive. In [3] (at 57.5 µM (top of the series)), the activity change, negative = inhibition is 2.85% (inactive). In addition, the max response in experiment [3] (setting [10]) is -5.55%; in experiment [3] (setting [11]), -4.1%.

For the origin of these results see PubChem BioAssay (NCATS).
